About 4,300 (8.3%) of roughly 52,000 compounds were called active. Cut-off read from the data, not from the text of the source: active = survival mostly below about 52% (no sharp cut-off); inactive = mostly above about 56%. What follows is part of a selection rich in actives, with near analogues and random picks from the rest.
These molecules were tested on DeltatarO mutant (assay: S. aureus survival, RN4220 and DeltatarO strains – OD600, teichoic acid synthesis inhibitors, primary screen (AID 463173)). Details: S. aureus RN4220 wild type/DeltatarO growth, OD600, 18 h, active compounds read low, screened at 18.75 µg/mL (by protocol).

Compound | survival
CCC(Cc1ccccc1)NC(=O)c1cccc(Nc2nc3ccccc3nc2-n2nc(C)cc2C)c1 (configuration not stated) | 63% (inactive)
Cc1cc(C)cc(N2CC(c3nc(-c4cccc(Cl)c4)no3)CC2=O)c1 (configuration not stated) | 37% (active)
COc1ccccc1CNC(=O)c1ccc2c(c1)N(Cc1cccc(C)c1)C(=O)c1ccccc1S2(=O)=O | 87% (inactive)
O=C1Nc2c(c(=O)[nH]c(=O)n2-c2ccc(F)cc2)C1(NS(=O)(=O)c1ccc(Cl)cc1)C(F)(F)F (configuration not stated) | 59% (inactive)
CCCc1cnc2c(c1SCC(=O)NCc1ccc(C)cc1)c(=O)n(C)c(=O)n2C | -4% (active)
COc1ccccc1N1CCN(C(=O)C2CCN(S(=O)(=O)c3cn(C)cn3)CC2)CC1 | 46% (active)
Cc1ccnc(NS(=O)(=O)c2ccc(NC(=O)c3nc(SC(C)C)ncc3Cl)cc2)n1 | 58% (inactive)
O=C(NCc1ccco1)c1ccc2c(c1)N(Cc1ccccc1)C(=O)c1ccccc1S2(=O)=O | 68% (inactive)
CC(C)N1CC2=C(OC(N)=C(C#N)C2c2cccnc2)/C(=C/c2cccnc2)C1 (configuration not stated) | 85% (inactive)
COc1ccc(NC(=O)c2csc3c2CCCCC3)cc1 | 70% (inactive)
CN(C)c1ccc(CNC(=O)c2cnc3sc(N4CCCC4)nn3c2=O)cc1 | 67% (inactive)
Cc1ccc(Cl)cc1NC(=O)CCCn1c(=O)c2cccn2c2ccccc21 | 61% (inactive)
COc1cccc(NC(=O)Nc2cccc(-c3cn4cccnc4n3)c2)c1 | 78% (inactive)
Cc1nn(C(=O)c2cccc([N+](=O)[O-])c2C)c(C)c1S(=O)(=O)N1CCOCC1 | 76% (inactive)
CCN1c2cc(C)ccc2-n2cccc2C12CCN(C(=O)Nc1cc(OC)c(OC)c(OC)c1)CC2 | 93% (inactive)
Cc1nn(-c2nc(-c3ccc(F)cc3)cc(C(F)(F)F)n2)c(C)c1Cl | 5% (active)
CCN(C(=O)CSc1nc2ccccc2nc1Cc1ccc(F)cc1)c1cccc(C)c1 | 86% (inactive)
CCN(CCCNC(=O)c1cc2cc3ccc(OC)cc3nc2s1)c1ccccc1 | 97% (inactive)
Cc1ccc(C)c(Cn2c(SCC(=O)NCc3ccccc3)nc3ccccc32)c1 | 73% (inactive)
Cc1ccc(OCC(=O)OCc2cc(=O)n3nc(-c4cccs4)sc3n2)cc1C | 102% (inactive)
Cc1nc(C)c(-c2ccc(SCC(=O)Nc3ccc(Br)cc3)nn2)s1 | 101% (inactive)
COC(=O)c1c(NC(=O)/C(C#N)=C/c2ccccc2)sc2c1C(C(=O)OC)CC2 (configuration not stated) | 58% (inactive)
Cc1ccc(N2CCN(S(=O)(=O)c3cc(Br)cc4c3N(C(=O)C3CC3)CC4)CC2C)cc1 (configuration not stated) | 70% (inactive)
CC(=O)c1ccc(NS(=O)(=O)c2cnc(N)nc2)cc1 | 6% (active)
COc1ccccc1C(=O)Nc1nc(-c2ccc(Br)cc2)ns1 | 86% (inactive)

Compound | survival
CCc1ccc(NC(=O)C2CCN(S(=O)(=O)c3cccc(-c4noc(C)n4)c3)CC2)cc1 | 77% (inactive)
COc1cccc(S(=O)(=O)N2CCN(Cc3ccc4c(c3)OCO4)CC2)c1 | 75% (inactive)
Cc1ccc2nc(NC(=O)c3nc(SCc4ccccc4C)ncc3Cl)sc2c1 | 98% (inactive)
COc1ccc(CNC(=O)c2nc(S(=O)(=O)Cc3ccccc3)ncc2Cl)cc1 | 18% (active)
CCN1C(C(=O)c2ccccc2)=C(OC(=O)COc2ccccc2)c2ccccc2S1(=O)=O | 41% (active)
COc1ccc(S(=O)(=O)NC2(C(F)(F)F)NC(=O)N(CCc3ccccc3)C2=O)cc1 (configuration not stated) | 99% (inactive)
Cc1ccc(-c2nc3ccccn3c2Nc2c(C)cccc2C)o1 | -2% (active)
O=C(Cn1c(SCCOc2ccccc2)nc2ccccc21)N1CCOCC1 | 47% (inactive)
O=C(NCc1ccco1)c1ccccc1 | 67% (inactive)
Cc1ccc2c(c1)N(C(=O)CCC(=O)Nc1ccc(F)cc1F)CC(C)O2 (configuration not stated) | 56% (inactive)
Cc1c(C(=O)NCc2cccc(F)c2)oc2c1-c1[nH]ncc1CC2 | 71% (inactive)
CC(C)(C)OC(=O)N1CCC(c2nnc(SCc3ccccc3)o2)CC1 | 96% (inactive)
CCOC(=O)c1ccc(Nc2nc3nonc3nc2NCc2ccco2)cc1 | 5% (active)
COc1ccc(-c2cc(C)no2)cc1S(=O)(=O)N1CCOc2ccc(Cl)cc21 | 92% (inactive)
CCN(CC)c1ccc(C=C2C(=O)OC3(CCCC3)OC2=O)cc1 | 83% (inactive)
O=c1cc(CSc2n[nH]c(-c3ccccc3)n2)[nH]c2ccccc12 | 129% (inactive)
COC(=O)c1ccc(NC(=O)CCOc2ccccc2)cc1 | 69% (inactive)
CCc1ccccc1NC(=O)CSc1nnc(-c2ccccc2)c(-c2ccccc2)n1 | 88% (inactive)
COc1ccc(-c2cn3cccnc3n2)cc1NC(=O)Nc1ccc(Cl)cc1 | 84% (inactive)
Cc1ccc(C)c(N2CCN(CCCNC(=O)c3cnn(-c4cccc(Cl)c4)c3C3CCN(C(=O)OC(C)(C)C)CC3)CC2)c1 | 52% (active)
CCOc1cc(-c2ccc(OC(=O)c3ccccc3Cl)c(OC)c2)cc(=O)c2c(C)oc(C)c12 | 69% (inactive)
O=C(Nc1nnc(S(=O)(=O)N2CCCC2)s1)c1ccccc1Cl | 117% (inactive)
Cc1ccc(CNC(=O)CSc2ncc(S(=O)(=O)c3ccc(Br)cc3)c(=O)[nH]2)cc1 | 125% (inactive)
COC(=O)CSc1nnc(-c2ccccc2)n1C | 97% (inactive)
CCOc1ccc(-c2nonc2NC(=O)c2oc3c(C)c(C)ccc3c2C)cc1OCC | 34% (active)

Compound | survival
CCn1ccc2cc(S(=O)(=O)N3CCC(C(=O)NCCc4ccccc4)CC3)ccc21 | 102% (inactive)
CCC(=O)Oc1ccc(/C=C(\C#N)c2nc3ccccc3[nH]2)cc1OC | 47% (inactive)
CCOc1cccc(C(=O)Nc2ccc3oc(-c4ccc(C(C)(C)C)cc4)nc3c2)c1 | 46% (active)
COc1ccc(-c2csc(N)n2)cc1C | 97% (inactive)
CCOc1ccc(CNC(=O)Cn2cc3c(n2)-c2c(oc(C(=O)N4CCOCC4)c2C)CC3)cc1 | 72% (inactive)
N#Cc1c(N)nc(SCc2ccccc2)c(C#N)c1-c1cccs1 | 49% (inactive)
CCOC(=O)N1CCC(NC(=O)c2ccc3c(c2)N(Cc2ccccc2)C(=O)c2ccccc2S3(=O)=O)CC1 | 52% (inactive)
CCOC(=O)CNC(=O)Nc1cc(C(=O)NCc2cccc(F)c2)ccc1N1CCCC1 | 74% (inactive)
CC(C)(C)c1cc(CN2CCOCC2)c(C(=O)O)o1 | 92% (inactive)
CCN(CC)CCCNC(=O)CN1C(=O)COc2ccc(S(=O)(=O)N3CCC(C)CC3)cc21 | 101% (inactive)
Oc1ccc(NCc2ccccc2OCc2ccccc2Cl)cc1 | 52% (active)
COc1ccc(OCC(=O)Nc2ccc3c(c2)OCO3)cc1 | 76% (inactive)
CCc1ccc(NC(=O)N2CC=C(c3c[nH]c4ccccc34)CC2)cc1 | 39% (active)
Cc1ccccc1CNCCSc1nnnn1C | 84% (inactive)
CC(NC(=O)CCn1c(=O)c2cccn2c2ccc(F)cc21)c1ccccc1 (configuration not stated) | 59% (inactive)
COc1ccc(C2=C(N3CCN(c4cc(Cl)ccc4C)CC3)c3ccccc3C2=O)cc1 | 95% (inactive)
CCS(=O)(=O)N1CCCc2cc(C(=O)Nc3cccc(C(C)=O)c3)ccc21 | 89% (inactive)
Cc1ccccc1CNc1nc(N(C)C)nc2c1cnn2C | 72% (inactive)
COc1cc(C)ccc1OCCSc1nc2ccc(NC(=O)c3cccs3)cc2s1 | 72% (inactive)
Cc1ccc(NC(=O)Cn2c(=O)n(-c3ccccc3)c(=O)c3ccc(C(=O)NCc4ccc5c(c4)OCO5)cc32)cc1 | 114% (inactive)
CCC(=O)N1c2ccccc2CC1C(=O)NCc1cccc(OC)c1OC (configuration not stated) | 84% (inactive)
Cc1cc(C)cc(Nc2ncnc3sc4c(c23)CCCC4)c1 | 0% (active)
Cc1ccc2oc(=O)c3cnn(CC(=O)N4CCN(c5cccc(C(F)(F)F)c5)CC4)c3c2c1 | 87% (inactive)
Cc1ccccc1Nc1sc(C(=O)c2ccc(F)cc2)c(N)c1C(=O)NCCc1ccccc1 | 81% (inactive)
CCCCNC(=O)CSc1nc2cc3c(cc2c(=O)n1Cc1ccc(C(=O)NCCc2ccc(OC)c(OC)c2)cc1)OCO3 | 85% (inactive)

Compound | survival
Cc1cc(N2CCC(C(O)(c3ccccc3)c3ccccc3)CC2)nc(C)n1 | 108% (inactive)
CCc1ccccc1NC(=O)N1CCN(C(=O)c2nsc3ccccc23)CC1 | 17% (active)
CCCCCSc1ncnc2c1sc1nc(N3CCOCC3)c3c(c12)CCCC3 | 69% (inactive)
COc1ccc(-n2nc3cc(C)c(NC(=O)Cc4ccc(Cl)cc4)cc3n2)cc1 | 56% (inactive)
CCC(C)Nc1nc2c(c(=O)[nH]c(=O)n2C)n1Cc1ccc(F)cc1 (configuration not stated) | 73% (inactive)
O=C(CSc1nccn1Cc1ccc(F)cc1)NCc1ccc(F)cc1 | 71% (inactive)
O=C(CSc1nc2c([nH]c3ccccc32)c(=O)n1-c1ccc(F)cc1)NC1CCCCC1 | 83% (inactive)
Cc1ccc(NC(=O)c2cc(C)nc3c2c(C)nn3-c2cccc(Cl)c2C)c(C)c1 | -5% (active)
O=C(CCCn1c2ccccc2c(=O)c2ccccc21)Nc1ccc(F)cc1Cl | 51% (inactive)
Cc1ccc(Cl)cc1Nc1nc2ccccc2c2nncn12 | 104% (inactive)
COc1nnc(-c2ccc(N3CCCCC3)c(NC(=O)c3ccc(Cl)cc3)c2)c2ccccc12 | 107% (inactive)
CCc1ccc(NC(=O)N(Cc2cn(CC)c3ccccc23)C2CCCCC2)cc1 | -13% (active)
CCCNC(=O)c1ccc(Cn2c(=O)c3cccn3c3cccnc32)cc1 | 52% (inactive)
CCCCN(C)C(=O)c1ccc2c(c1)N(Cc1ccc(F)cc1)C(=O)c1ccccc1S2(=O)=O | 118% (inactive)
COc1ccc(-c2cc3nc(N)cc(=O)n3[nH]2)cc1 | 148% (inactive)
Cc1cc2nc(-c3ccc(NC(=O)c4ccc(OCC(C)C)cc4)cc3)oc2cc1C | 78% (inactive)
Cc1ccccc1CNC(=O)c1nn(-c2ccccc2F)nc1CO | 85% (inactive)
COc1ccccc1CNC(=O)CCc1c(C)nc2cc(-c3ccccc3OC)nn2c1C | 58% (inactive)
C=Cc1ccc(CN2C(=O)N(c3ccc(C)c(C)c3)S(=O)(=O)c3ccccc32)cc1 | 84% (inactive)
COc1cccc(C(C(=O)NC2CCCCC2)N(C(=O)c2ccccn2)c2cccnc2)c1 (configuration not stated) | 81% (inactive)
Cn1nnc(C(O)CNCc2ccc(F)cc2)n1 (configuration not stated) | 105% (inactive)
Cc1cccc(Nc2c(-c3cccs3)nc3nc(C)cc(C)n23)c1 | 151% (inactive)
